Test results: PubChem BioAssay AID1626 (SRMLSC, 2009)
Out of some 220,000 compounds screened, about 2,000 (0.91%) were called active. Not shown: some 2% with an inconclusive outcome. These entries were drawn from the full list. Measured potencies and affinities stand elsewhere. Unmarked numbers belong to inactive results. Rule as the data show it: inconclusive = inhibition above about 80% without an active follow-up result; inactive = below that; test concentration not stated here.

Assay: M. tuberculosis H37Rv growth inhibitors, H37Rv strain (AID 1626);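 also: bacteria incubated seven days before Alamar blue readout; 0% = bacteria only wells and 100% = bacteria with antibiotic wells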
Settings: hits give high values, concentration not given here

Point of comparison: `CCc1ccc(/C=C/C(=O)c2c(C)cc(C)[nH]c2=O)cc1`, inhibition 8.7%. Against it:
- Cc1ccc(S(=O)(=O)N2CCOCC2)cc1C(=O)NCc1ccco1 — lower, -8.9%
- Cc1cc2ccccc2n1CCNC(=O)COc1ccccc1 — higher, 13.1%
- O=C(COc1ccc2ccccc2c1)NCCn1ccc2ccccc21 — higher, 9.42%
- Cc1nn(CC(=O)Nc2ccc3c(c2)nc2n3CCN(C3CCCCC3)C2)c(=O)c2ccccc12 — lower, -1.06%
- Cc1nn(Cc2ccc(Cl)c(Cl)c2)c(C)c1NC(=O)c1noc2c1CCCCC2 — lower, -6.28%
- Cn1c(SCC(=O)c2ccc(F)cc2)nc2cccnc21 — lower, 3.26%
- CCCc1nc(SCC(=O)c2ccc(F)cc2)c2ccccc2n1 — lower, 8.42%
- COc1ccc(C(=O)CSc2nnc3ccc(-c4ccccn4)nn23)cc1 — lower, 2.65%
- COc1ccc(C(=O)CSc2nnc(-c3ccccn3)n2Cc2ccco2)cc1 — lower, -7.14%
- Cc1nc2ccccc2nc1SCC(=O)c1ccccc1 — lower, 8.55%
- Cc1nc(-c2ccccn2)nc(SCC(=O)N2CCOCC2)c1Cl — lower, 3.81%
- Cc1ccc(NC(=O)COC(=O)c2ccc([N+](=O)[O-])o2)cc1S(=O)(=O)N1CCCCC1 — lower, 8.45%
- O=C1c2ccccc2C(=O)N1CN(C(=O)c1ccccc1)c1ccc(O)cc1 — lower, -0.6%
- Cc1cccnc1CCNC(=O)CCc1nnc(-c2ccccc2)o1 — lower, 5.3%
- CCCN1CCN(C(=O)c2ccc(Sc3ccc(C)cc3)c(NC(C)=O)c2)CC1 — lower, 3.99%
- CC(C)(C)c1ccccc1OCCN1CCCC1 — lower, -0.65%
- CC(C)(C)c1ccccc1OCCCCN1CCCC1 — lower, 6.1%
- CNC(=O)NC(=O)COC(=O)c1ccc(-n2c(C)ccc2C)cc1 — higher, 20.2%
- CCOc1ccc(NC(=O)CSc2nnc(C3CC3)n2C)cc1 — higher, 27.2%
- Cc1ccc(S(=O)(=O)N(CCCO)Cc2cc3c(C)ccc(C)c3[nH]c2=O)cc1 — lower, -4.12%
- c1ccc(CC2CCN(c3nc4ccccc4n4nnnc34)CC2)cc1 — higher, 12.1%
- c1ccc(CN2CCN(c3nc4ccccc4n4cnnc34)CC2)cc1 — lower, 6.21%
- O=C(Nc1cccc(C(F)(F)F)c1)C1CCCN1S(=O)(=O)c1cccc2cccnc12 (centres undefined) — lower, -8.3%
- CCCNC(=O)c1ccc2c(=O)c(O)c(-c3ccc(OC)cc3)[nH]c2c1 — lower, -8.43%
- CCO[C@@H]1OC(C(=O)O)=C[C@H](C2CCCCC2)[C@H]1CCCO — lower, 6.74%
- CCCCOC(=O)Nc1cccc(C(=O)OCC)c1 — lower, 4%
- CCN(CC)c1ccc(NC(=O)c2ccc(Br)o2)cc1 — lower, -1.94%
- CCCCOC(=O)Nc1ccc(C(=O)OC)cc1 — lower, -7.29%
- CCCOC(=O)c1ccc(NC(=O)c2cc(OC)c(OC)c(OC)c2Br)cc1 — lower, -1.63%
- COc1ccc(NC(=O)c2ccc(Br)o2)cc1 — lower, -11.7%
- CCOC(=O)c1ccc(NC(=O)c2cc(OC)c(OC)c(OC)c2Br)cc1 — higher, 30.9%
- CCCCOC(=O)Nc1ccc(C(N)=O)cc1 — lower, -2.7%
- CCOC(=O)NCCOC(=O)Nc1ccc(Cl)cc1 — lower, 2.79%
- O=C1CCC2c3ccc4ccccc4c3CCN12 (centres undefined) — lower, -9.72%
- O=C(O)c1ccccc1C(=O)NCc1cccnc1 — lower, -5.59%
- COc1ccc(-n2c(NN)nc3sc4c(c3c2=O)CCCC4)cc1 — higher, 9.05%
- COc1ccc(-n2c(C)nc3sc4c(c3c2=O)CCC4)cc1 — lower, -4.02%
- CNC(C)C#Cc1ccc2c(=O)c3cc(C)c(C)cc3oc2c1 (centres undefined) — lower, -0.56%
- Cn1nc(C(=O)OCC(=O)Nc2ccc(S(N)(=O)=O)cc2)c2ccccc2c1=O — lower, 4.62%
- COc1ccc(CCNC(=O)CSCc2ccc(F)cc2)cc1OC — lower, -4.44%
- Cc1ccccc1OC(=O)CCC(=O)OCCCC(F)(F)C(F)(F)F — lower, -4.35%
- c1ccc2c(c1)CC(N1CCCCC1)c1ccccc1N2 (centres undefined) — lower, -6.95%
- COCCCN1CCN(C2Cc3ccccc3Sc3ccc(Cl)cc32)CC1 (centres undefined) — higher, 54.7%
- CCc1nnc(NC(=O)CSc2nc3cc4c(cc3cc2CC)OCCO4)s1 — lower, 7.01%
- Cn1c(CN2CCOCC2)nnc1SCC(N)=O — lower, 7.64%
- O=C(NCCSCc1c(F)cccc1Cl)c1ccc(CN2CCOCC2)cc1 — lower, 0.75%
- CC1CCN(S(=O)(=O)N2CCC(C(=O)O)CC2)CC1 — lower, -4.2%
- C=CCNC(=O)NC(=O)CSc1nnc(C(F)(F)F)n1C — lower, -4.51%
- CCCc1cc(=O)oc2cc(OCC(=O)OC)cc(OCC(=O)OC)c12 — lower, 6.75%
- CCCCCCc1ccc(OCC(=O)O)cc1OCC(=O)O — lower, -14.7%
- Cn1c2ccc(F)cc2c2ncn(CC3CCCO3)c(=O)c21 (centres undefined) — lower, -14%
- CCCn1c(=O)c(C(=O)NCc2cccnc2)c(O)c2ccccc21 — lower, -5.34%
- CCCCCn1c(=O)c(C(=O)NCc2ccncc2)c(O)c2ccccc21 — higher, 41.4%
- CCCCn1c(=O)c(C(=O)NCc2ccncc2)c(O)c2ccccc21 — lower, -0.26%
- CC(C)Cn1c(=O)c(C(=O)Nc2cnccn2)c(O)c2ccccc21 — lower, -13.3%
- O=C(/C=C/c1ccco1)NC(=S)Nc1ccccn1 — lower, 2.96%
- COc1ccc(S(=O)(=O)N(C)C2CCN(C)CC2)cc1 — lower, -0.56%
- CC(=O)c1ccc(C(=O)N2CCC(CO)(Cc3cccc(C(F)(F)F)c3)CC2)cc1 — lower, -0.21%
- CC1=C(C(=O)NC2CCC(C)CC2)C2(CCC(C)CC2)OC1=O (centres undefined) — lower, 3.77%
- CCc1ccc(/C=C/C(=O)c2ccc(S(=O)(=O)N(C)C)cc2)cc1 — lower, 6.7%
- Cc1ccc(C(=O)C2C(=O)c3ccccc3C2=O)cc1 — higher, 39.5%
- Cc1ccc(/C=C/C(=O)c2ccccc2O)cc1 — higher, 11.9%
- COC(=O)C1C(=O)C(C(=O)/C=C/c2ccccc2)C(=O)CC1(C)C (centres undefined) — lower, -2.58%
- O=C(c1ccccc1)C1C(=O)c2ccccc2C1=O — lower, -2.43%
- CNc1nc(-c2ccc3c(c2)CCN3C(=O)c2ccccc2F)cs1 — lower, 0.06%
- CC(C)(C)NC(=O)CN(C(=O)CSc1nnc(COc2ccccc2)o1)c1cccc(F)c1 — lower, 4.71%
- CC(C)OP(=O)(OC(C)C)C(NCc1ccccc1)c1ccccc1 (centres undefined) — lower, 4.8%
- COC(=O)c1c(-c2ccccc2)noc1C — lower, -2.56%
- COc1ccc(/C=N/NC(=O)Nc2nonc2N)cc1 — lower, -4.3%
- OCCCNCc1cccc2ccccc12 — lower, 3.9%
- O=C(Nc1ccccc1Cl)c1csc(-c2cccnc2)n1 — lower, 2.6%
- Cc1[nH]c(C)c2c(=O)n(-c3ccccc3)ncc12 — lower, 3.67%
- CCCSc1cc(N2CCCC2)nc(-c2ccccc2)n1 — lower, 6.61%
- CCSc1cc(N2CCCC2)nc(-c2ccc(C)cc2)n1 — lower, 3.04%
- CC(C)(CC(=O)O)CC(=O)NNc1ncccc1C#N — higher, 9.47%
- CCOc1ccc(/C=N/N(C)c2ccccc2)cc1OC — higher, 33.5%
- O=C(O)C1CCCCC1C(=O)Nc1ccc(F)c(F)c1 (centres undefined) — lower, 0.5%
- Cc1ccc(NC(=O)C2CCCCC2C(=O)O)cc1C (centres undefined) — lower, 1.55%
- COc1cc(/C=N/NC(N)=O)ccc1OCC(=O)N1C(C)CCCC1C (centres undefined) — lower, -1.38%
- Nc1nc(Nc2ccccc2)sc1C(=O)c1ccccc1 — higher, 36.1%
- Cc1sc(N)c(C(=O)c2ccccc2)c1C — lower, -10.3%
- O=C(c1ccccc1)c1cc2ccccc2o1 — lower, 1.99%
- CN(C)/C=N/c1ncc(C(=O)c2ccccc2)s1 — lower, -11.7%
- COC(=O)CCCC1=CC2=C(c3ccccc3)C(=O)C(C)(OC(=O)C3CCCC3)C(=O)C2=CN1CCc1c[nH]c2ccccc12 (centres undefined) — lower, 0.18%
- COc1ccc(-n2c(C)cc(C(=O)Cn3nnc4ccccc4c3=O)c2C)cc1 — lower, -8.34%
- Cc1ccc(CN(c2ccc(C(=O)N3CCc4ccccc4C3)cc2)S(C)(=O)=O)cc1 — lower, 6.8%
- N#Cc1ccccc1Cn1cc(C(=O)c2cccs2)c2ccccc21 — lower, 7.78%
- Nc1nc(Nc2cccc(F)c2)nc(NCCO)c1[N+](=O)[O-] — lower, 7.19%
- CC1CCC(C(C)C)C(OC(=O)COC(=O)c2ccc(=O)[nH]c2)C1 (centres undefined) — lower, -0.66%
- CC1CCC(C(C)C)C(OC(=O)COC(=O)c2ccccc2N)C1 (centres undefined) — lower, 6.07%
- CC1CCC(C(C)C)C(OC(=O)CSc2nccc(=O)[nH]2)C1 (centres undefined) — lower, -8.76%
- CC1CCC(C(C)C)C(OC(=O)COC(=O)c2cccn2C)C1 (centres undefined) — lower, -6.06%
- CC1CCC(C(C)C)C(OC(=O)COC(=O)c2ccc(N)cc2)C1 (centres undefined) — higher, 68.7%
- CC1CCC(C(C)C)C(OC(=O)Cn2nnc3c(cnn3-c3ccccc3)c2=O)C1 (centres undefined) — lower, 1.77%
- CCOc1ccc(CCNC(=O)Cn2cccc2C(=O)c2ccccc2C)cc1OCC — lower, 4.18%
- Cc1c(-c2n[nH]c(=S)n2-c2ccc(Br)cc2)nnn1-c1ccc(Cl)cc1 — lower, 4.27%
- CCOC(CNc1c([N+](=O)[O-])c(=O)n(C)c(=O)n1C)OCC — lower, 3.27%
- Cc1ccccc1NC(=O)OCc1cccnc1Sc1ccc(Cl)cc1 — lower, 0.86%
